Test results as given in PubChem BioAssay (NCATS).
Records with an inconclusive call do not appear. Calls of active or inactive are those of the source. Unless noted, calls follow the shape of the dose curve; as a rule, active = well fitted curve in the direction sought with a large enough effect; inconclusive = small, poorly fitted or top-dose-only effect, or another doubt; inactive = no such curve, though single readings can be large; an effect the other way counts as inactive or inconclusive.

Assays:
[1] = Validation of Assay for Modulators of Lamin A Splicing (AID 1459; active = well fitted curve in the direction sought with a large enough effect in the signal ratio; the % refers to the signal ratio;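 also: cells exposed to compound for two days before reading; 0% is about no effect; ratio rise marks activators and ratio drop marks inhibitors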)
Summary of the method: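 HeLa S3 lamin A-EGFP/DsRed2 stable clone, 600 cells/well, Opti-MEM 2% FBS; compounds by pin tool; 48 hrs, 37 °C/5% CO2; Acumen 488 nm scan, objects 10-100 um; GFP/RFP intensity ratio.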

[2] = target: DNA repair nuclease/redox regulator APEX1 (Homo sapiens) (UniProt P27695); experiment: qHTS Validation Assay for Inhibitors of the Human Apurinic/apyrimidinic Endonuclease 1 (APE1) (AID 1705;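 also: TAMRA fluorescence gain over two minutes as APE1 cuts a quenched THF abasic duplex; series mostly up to about 57 µM; % is scaled to controls: 0 for no effect and ±100 for the full control effect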)
Summary of the method: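 qHTS, 1536-well. APE1 + cpd 15 min RT → 50 nM TAMRA/BHQ-2 THF-abasic dsDNA substrate → kinetic fluorescence, 3 reads/60 s; delta(read3−read1) = reaction progress. No-enzyme buffer = negative control.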

[3] = Counterscreen for APE1 Inhibitors: Fluorescent Dye Displacement Validation Assay (AID 1707);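 also: plate controls were ThO with dsDNA and no compound for no effect and ThO without dsDNA for full effect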
Summary of the method: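 Counterscreen flags promiscuous DNA binders: compounds displacing ThO from duplex DNA (abasic THF site, 50 nM) reduce 540 nm emission (480 nm excitation). ThO 250 nM final; Tris-HCl pH 7.5 with NaCl, MgCl2 and Tween-20.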

[4] = target: Endonuclease 4 (Escherichia coli (strain K12)) (UniProt P0A6C1); experiment: Counterscreen for APE1 Inhibitors: qHTS Validation Assay for Inhibitors of Endonuclease IV (AID 1708); also: % is scaled to controls: 0 for no effect and ±100 for the full control effect
Summary of the method: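 Incision of a double-stranded 50 nM TAMRA/BHQ-2 abasic substrate was followed kinetically (525/598 nm, reads every 60 s) after 15 min enzyme–compound preincubation with 2 nM EndoIV in pH 7.5 Tris buffer with MgCl2, DTT and Tween-20; concentration-response format.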

[5] = qHTS for differential inhibitors of proliferation of Plasmodium falciparum line 7G8 (AID 1815);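 also: parasite growth measured after three days of incubation; plate controls were vehicle wells for no effect and reference inhibitor wells for full effect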
[6] = qHTS for differential inhibitors of proliferation of Plasmodium falciparum line GB4 (AID 1816); settings: Potency: Plasmodium falciparum GB4 proliferation inhibition;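 also: parasite growth measured after 72 h incubation; 0% = vehicle DMSO and -100% = reference inhibitor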
[7] = qHTS for differential inhibitors of proliferation of Plasmodium falciparum line 3D7 (AID 1876);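 also: parasite growth measured after three days of culture; 0% = vehicle wells and -100% = reference inhibitor wells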
[8] = qHTS for differential inhibitors of proliferation of Plasmodium falciparum line D10 (AID 1877);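 also: parasites grown with compound for 72 h before DNA staining; plate controls were vehicle wells for no effect and reference inhibitor wells for full effect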
[9] = qHTS for differential inhibitors of proliferation of Plasmodium falciparum line Dd2 (AID 1882); settings: Potency: Plasmodium falciparum Dd2 proliferation inhibition;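 also: series mostly up to about 29 µM; plate controls were DMSO vehicle for no effect and 0.29 µM artemisinin for full effect; nearly all actives have a fitted effect of over 65% in size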
Summary of the method: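 SYBR Green DNA fluorescence (ex 485, em 535 nm) after overnight lysis quantifies parasite growth; compound exposure lasted 72 h at 37 C on infected red cells at 2.5% hematocrit, 0.3% parasitemia (final). Artemisinin 0.29 uM and vehicle wells define normalization.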

[10] = qHTS for differential inhibitors of proliferation of Plasmodium falciparum line HB3 (AID 1886); settings: Potency: Plasmodium falciparum HB3 proliferation inhibition;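 also: parasites grown with compound for 72 h before SYBR Green readout; plate controls were vehicle for no effect and reference inhibitor for full effect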
[11] = target: Ferritin light chain (Equus caballus) (UniProt P02791); experiment: qHTS Validation Assay for Identification of Novel General Anesthetics (AID 2323); also: series mostly up to about 77 µM; % is scaled to controls: 0 for no effect and ±100 for the full control effect
Summary of the method: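 Fluorescence at 535 nm (excitation 380 nm) reported loss of 1-AMA binding to horse-spleen apoferritin (10 uM) in PBS with 50% saturated 1-aminoanthracene, after 10 min room-temperature incubation with compound; values from Hill fits of normalized response.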

[12] = target: ATP-dependent DNA helicase Q1 (Homo sapiens) (UniProt P46063); experiment: qHTS Validation Assay for Inhibitors of RecQ-Like Dna Helicase 1 (RECQ1) (AID 2353);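 also: plate controls were DMSO vehicle for no effect and enzyme-free control for full effect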
Summary of the method: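 RECQ1T1 50 nM; forked duplex (20 bp + 30-nt ss tails) 200 nM, ATP 2 mM final; pH 8.0, 2 mM MgCl2, 2.5 ug/ml poly(dI-dC); 15 min compound preincubation; discontinuous kinetic read over 2 h at RT.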

[13] = Validation screen for small molecules that induce DNA re-replication in MCF 10A normal breast cells (AID 463097); also: 0% is about no effect; nearly all actives have a fitted effect of over 60% in size
Summary of the method: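 Image-based qHTS: normal breast cells are incubated with compound for 48 hr, stained with Hoechst, and scanned for total nuclear fluorescence. Compounds raising the fraction of nuclei with elevated DNA content count as re-replication inducers.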

[14] = Quantitative high throughput screen for delayed death inhibitors of the malarial parasite plastid, 96 hour incubation (AID 488745);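 also: luciferase-expressing P. falciparum in erythrocytes at 2% hematocrit and 0.1% parasitemia; series mostly up to about 29 µM; % is scaled to controls: 0 for no effect and ±100 for the full control effect; nearly all actives have a fitted effect of over 70% in size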
Summary of the method: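 Readout is firefly luciferase luminescence from an integrated reporter in P. falciparum; lower signal marks inhibited growth. Cultures at 2% hematocrit and 0.1% parasitemia were treated with compound across two generations (96 h, 37 C, 5% CO2).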

[15] = target: M-phase phosphoprotein 8 (Homo sapiens) (UniProt Q99549); experiment: qHTS Validation Assay for Inhibitors for MPP8 Chromodomain Interactions with Methylated Histone Tails (AID 488949);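 also: 50 nM MPP8 with 50 nM peptide preformed then compounds added for 30 min; AlphaScreen signal from MPP8 chromodomain bound to biotinylated H3K9me3 peptide; top concentration of the series differs between compounds; % is scaled to controls: 0 for no effect and ±100 for the full control effect; nearly all actives have a fitted effect of over 55% in size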
Summary of the method: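 50 nM MPP8 + 50 nM b-H3K9me3 peptide, PBS pH 7.4/0.01% Tween-20, 30 min RT; + cpd 30 min RT; + AlphaScreen donor/Ni-chelate acceptor beads 10 ug/mL final, 30 min dark; luminescence read.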

[16] = target: Transient receptor potential cation channel subfamily V member 1 (Homo sapiens) (UniProt Q8NER1); experiment: HTS Assay for Compounds that Act as Enhancers of the Vanilloid Receptor 1 (AID 488979); also: 0% is about no effect
Summary of the method: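 Calcium influx kinetics via Fluo-8 (480/520 nm) in TRPV1-expressing cells, 2000/well cultured overnight at 35.5C. Compound-alone read 3 min (agonist phase), followed by EC20 capsaicin challenge for 2 min (enhancer phase).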

[17] = target: Thyrotropin-releasing hormone receptor (Homo sapiens) (UniProt P34981); experiment: qHTS for Small Molecule Agonists and Allosteric Enhancers of Human TRH Receptor: Validation Screen for Agonists (AID 493127;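 active = calcium activation more than 3 SD above the typical response in the agonist read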;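 also: intracellular calcium rise by fluo-8 fluorescence before TRH EC20 addition; 0% is about no effect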); settings: TRH receptor agonist cell assay; at 2 µM; hits give high values
Summary of the method: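 Compounds are added by online pintool to dye-loaded TRHR cells while fluorescence is recorded every second. A rise in calcium signal during the agonist read marks activation; a later 10 nM TRH addition (EC20) serves the separate enhancer mode.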

[18] = target: Galactokinase (Homo sapiens) (UniProt P51570); experiment: qHTS Validation Assay for Inhibitors of Human Galactokinase (GALK) (AID 493189); also: 0% is about no effect
Summary of the method: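 5 nM GALK / 100 uM galactose / 35 uM ATP, 20 mM HEPES pH8.0, 5 mM MgCl2, 60 mM NaCl, 1 mM DTT, 0.01% BSA (final). RT 1 h; Kinase-Glo Plus luminescence.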

[19] = Validation screen for small molecules that induce DNA re-replication in SW480 colon adenocarcinoma cells (AID 504364); also: 0% is about no effect
Summary of the method: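 Image-based qHTS: compounds were incubated with SW480 cells for 48 hr, nuclei stained with Hoechst, and per-nucleus fluorescence intensity scanned to flag cells with excess DNA content.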

Sequence of Galactokinase (Homo sapiens) (P51570 whole entry, looked up): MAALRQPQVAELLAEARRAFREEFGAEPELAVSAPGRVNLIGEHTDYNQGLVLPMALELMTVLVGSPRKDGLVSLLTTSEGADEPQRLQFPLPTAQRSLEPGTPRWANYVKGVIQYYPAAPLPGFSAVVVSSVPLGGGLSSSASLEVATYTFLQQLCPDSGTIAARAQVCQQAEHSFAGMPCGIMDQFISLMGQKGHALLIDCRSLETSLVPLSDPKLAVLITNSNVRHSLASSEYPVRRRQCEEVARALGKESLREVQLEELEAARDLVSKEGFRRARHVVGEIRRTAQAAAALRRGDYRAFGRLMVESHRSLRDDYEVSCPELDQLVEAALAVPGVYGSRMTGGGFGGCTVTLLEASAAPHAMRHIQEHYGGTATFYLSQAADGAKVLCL
Sequence of DNA repair nuclease/redox regulator APEX1 (Homo sapiens) (P27695 whole entry, looked up): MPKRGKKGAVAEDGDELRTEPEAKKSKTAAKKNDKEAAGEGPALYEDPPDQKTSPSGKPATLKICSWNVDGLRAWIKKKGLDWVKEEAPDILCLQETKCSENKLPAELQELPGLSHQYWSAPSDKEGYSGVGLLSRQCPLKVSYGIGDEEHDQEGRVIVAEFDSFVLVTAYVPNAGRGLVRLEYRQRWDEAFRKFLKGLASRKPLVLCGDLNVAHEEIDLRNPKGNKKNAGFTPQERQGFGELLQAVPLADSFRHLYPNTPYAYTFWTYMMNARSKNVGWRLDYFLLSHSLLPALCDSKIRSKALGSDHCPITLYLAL
Sequence of ATP-dependent DNA helicase Q1 (Homo sapiens) (P46063 whole entry, looked up): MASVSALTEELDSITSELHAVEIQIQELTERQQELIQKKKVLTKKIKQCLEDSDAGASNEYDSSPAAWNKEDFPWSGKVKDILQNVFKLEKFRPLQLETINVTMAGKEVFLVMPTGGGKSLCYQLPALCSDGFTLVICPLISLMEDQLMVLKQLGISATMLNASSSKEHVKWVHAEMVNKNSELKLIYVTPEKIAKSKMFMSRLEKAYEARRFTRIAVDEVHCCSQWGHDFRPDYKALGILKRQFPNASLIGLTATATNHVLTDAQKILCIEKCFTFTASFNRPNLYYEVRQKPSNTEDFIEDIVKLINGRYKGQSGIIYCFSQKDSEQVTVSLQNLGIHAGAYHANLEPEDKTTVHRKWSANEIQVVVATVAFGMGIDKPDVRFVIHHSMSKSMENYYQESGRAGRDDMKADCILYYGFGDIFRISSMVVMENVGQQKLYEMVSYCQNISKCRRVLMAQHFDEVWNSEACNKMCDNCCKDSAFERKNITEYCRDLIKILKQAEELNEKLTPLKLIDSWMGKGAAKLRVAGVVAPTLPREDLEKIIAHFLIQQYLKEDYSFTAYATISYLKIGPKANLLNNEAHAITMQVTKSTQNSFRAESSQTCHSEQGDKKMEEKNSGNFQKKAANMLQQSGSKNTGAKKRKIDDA
Sequence of M-phase phosphoprotein 8 (Homo sapiens) (Q99549 whole entry, looked up): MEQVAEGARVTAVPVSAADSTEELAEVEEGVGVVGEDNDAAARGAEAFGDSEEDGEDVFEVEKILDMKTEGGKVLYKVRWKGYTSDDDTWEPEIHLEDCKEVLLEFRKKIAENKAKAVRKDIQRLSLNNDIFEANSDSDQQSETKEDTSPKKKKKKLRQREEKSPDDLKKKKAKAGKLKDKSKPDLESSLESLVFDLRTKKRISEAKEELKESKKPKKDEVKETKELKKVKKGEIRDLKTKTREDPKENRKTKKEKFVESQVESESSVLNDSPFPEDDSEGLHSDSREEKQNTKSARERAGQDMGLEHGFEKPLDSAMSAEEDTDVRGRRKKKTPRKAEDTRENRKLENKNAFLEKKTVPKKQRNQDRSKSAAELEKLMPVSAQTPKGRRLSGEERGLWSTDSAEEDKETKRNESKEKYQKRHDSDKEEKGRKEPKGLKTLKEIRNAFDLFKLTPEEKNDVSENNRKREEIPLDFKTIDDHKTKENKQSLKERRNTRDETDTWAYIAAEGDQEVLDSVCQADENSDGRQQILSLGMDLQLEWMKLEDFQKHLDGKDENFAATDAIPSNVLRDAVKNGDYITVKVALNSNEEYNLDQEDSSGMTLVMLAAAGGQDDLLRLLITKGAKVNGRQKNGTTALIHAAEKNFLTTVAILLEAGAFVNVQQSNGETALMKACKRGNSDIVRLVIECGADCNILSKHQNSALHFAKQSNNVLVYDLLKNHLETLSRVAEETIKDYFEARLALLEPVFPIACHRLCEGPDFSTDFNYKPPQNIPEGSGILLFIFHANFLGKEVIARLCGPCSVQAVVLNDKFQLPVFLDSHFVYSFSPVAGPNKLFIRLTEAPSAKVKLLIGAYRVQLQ
Sequence of Transient receptor potential cation channel subfamily V member 1 (Homo sapiens) (Q8NER1 whole entry, looked up): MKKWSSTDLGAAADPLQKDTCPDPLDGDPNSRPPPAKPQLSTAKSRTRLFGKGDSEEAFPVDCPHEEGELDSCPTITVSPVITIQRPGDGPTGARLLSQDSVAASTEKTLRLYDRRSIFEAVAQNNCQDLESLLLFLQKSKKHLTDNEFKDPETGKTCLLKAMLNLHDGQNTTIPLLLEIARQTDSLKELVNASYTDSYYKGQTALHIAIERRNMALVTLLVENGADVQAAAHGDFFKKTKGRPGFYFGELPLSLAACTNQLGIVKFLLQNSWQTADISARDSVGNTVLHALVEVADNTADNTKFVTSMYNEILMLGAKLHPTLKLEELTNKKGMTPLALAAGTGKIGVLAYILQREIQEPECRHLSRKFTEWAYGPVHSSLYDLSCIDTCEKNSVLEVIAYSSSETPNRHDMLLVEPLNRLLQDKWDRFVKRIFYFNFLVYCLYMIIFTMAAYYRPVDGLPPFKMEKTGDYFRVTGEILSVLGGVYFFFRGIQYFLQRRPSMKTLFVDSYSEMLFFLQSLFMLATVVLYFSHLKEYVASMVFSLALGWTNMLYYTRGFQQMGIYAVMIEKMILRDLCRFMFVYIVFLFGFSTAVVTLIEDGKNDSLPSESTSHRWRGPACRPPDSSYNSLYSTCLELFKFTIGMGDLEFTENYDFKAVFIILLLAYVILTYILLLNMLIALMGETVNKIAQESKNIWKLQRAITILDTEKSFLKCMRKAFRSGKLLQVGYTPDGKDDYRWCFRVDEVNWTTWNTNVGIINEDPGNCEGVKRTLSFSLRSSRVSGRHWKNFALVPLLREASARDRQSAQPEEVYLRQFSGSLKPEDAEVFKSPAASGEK
Sequence of Ferritin light chain (Equus caballus) (P02791 2-175 limits assumed): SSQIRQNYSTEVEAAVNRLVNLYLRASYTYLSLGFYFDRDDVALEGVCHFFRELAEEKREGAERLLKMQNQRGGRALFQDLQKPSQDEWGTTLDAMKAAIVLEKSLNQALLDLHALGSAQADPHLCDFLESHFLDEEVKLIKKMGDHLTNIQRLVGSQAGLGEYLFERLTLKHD
Sequence of Thyrotropin-releasing hormone receptor (Homo sapiens) (P34981 whole entry, looked up): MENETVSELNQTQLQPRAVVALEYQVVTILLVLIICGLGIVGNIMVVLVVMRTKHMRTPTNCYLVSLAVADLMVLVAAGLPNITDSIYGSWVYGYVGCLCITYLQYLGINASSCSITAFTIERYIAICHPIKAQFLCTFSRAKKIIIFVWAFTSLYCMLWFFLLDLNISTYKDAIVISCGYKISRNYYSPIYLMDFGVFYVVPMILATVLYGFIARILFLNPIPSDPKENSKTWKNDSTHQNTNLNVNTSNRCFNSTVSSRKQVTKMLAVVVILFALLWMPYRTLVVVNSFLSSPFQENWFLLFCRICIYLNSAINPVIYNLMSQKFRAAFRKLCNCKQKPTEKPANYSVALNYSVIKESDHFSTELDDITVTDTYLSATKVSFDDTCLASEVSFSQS

C[C@H](Cc1ccccc1)Nc1ncnc2c1ncn2[C@@H]1O[C@H](CO)[C@H](O)[C@H]1O
inactive: outcome [1] | Potency [2] | Potency [3] | outcome [4] | Potency [5] | Potency [6] | Potency [7] | Potency [8] | Potency [9] | Potency [10] | outcome [11] | Potency [12] | outcome [13] | Potency [14] | Potency [15] | outcome [16] | activation [17] -2.69% | outcome [18] | outcome [19]
